# Counter-ions that a name gives are not always drawn.
# Tested on: HEPG2
# Experiment: Euclidean distance of Cell Painting phenotypic profile (signed KS, 77 features) to DMSO centroid (dimensionless distance); 5 or 10 uM (library dependent); higher = stronger phenotypic change vs DMSO (phenoactivity)
# Settings: 48 h
# In short: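 Stained cells were imaged confocally at 20X with 9 fields per well, after 48 h of exposure to library compounds at 10 or 5 uM (set by library; 0.1% DMSO final). The cells were five cancer lines and a healthy fibroblast line. From the images, Harmony extracted 77 features, each expressed as a signed Kolmogorov-Smirnov statistic relative to same-plate vehicle wells. Phenoactivity is measured as Euclidean distance to the median vehicle profile, using plate-position-corrected, correlation-weighted profiles averaged across replicates at the top dose.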
row,SMILES,Euclidean distance
1,CN1CCC(OC(c2ccccc2)c2ccccc2)CC1 [Diphenylpyraline hydrochloride],0.532
2,COc1cc2ncnc(Nc3cccc(Cl)c3)c2cc1OC [AG-1478 (Tyrphostin AG-1478)],0.941
3,NS(=O)(=O)c1cc2c(cc1Cl)N=C(CSCc1ccccc1)NS2(=O)=O [Benzthiazide],1.62
4,CCN(CC)CCNC(=O)c1ccc(N)cc1 [Procainamide HCl],0.326
5,CCC(C)(C)c1ccc(CC(C)CN2C[C@@H](C)O[C@@H](C)C2)cc1 (stereo not given in full) [Amorolfine HCl],0.635
6,C[C@H]1COc2c(N3CCN(C)CC3)c(F)cc3c(=O)c(C(=O)O)cn1c23 [Levofloxacin hydrate],0.54
7,O=C(Nc1ccc(S(=O)(=O)Nc2ccccc2Cl)c(Cl)c1)c1ccccn1,0.744
8,O=S(=O)(O)CCS [Mesna],2.1
9,CCCCOC(=O)c1ccc(N)cc1 [Butamben],0.737
10,CC(C)NCC(O)COc1ccc(CCOCC2CC2)cc1 (stereo not given) [Betaxolol],1.64
11,Cc1ccc(Nc2nccc(N(C)c3ccc4c(C)n(C)nc4c3)n2)cc1S(N)(=O)=O [Pazopanib],1.94
12,C[C@@H]1O[C@@H](Oc2c(-c3ccc(O)c(O)c3)oc3cc(O)cc(O)c3c2=O)[C@H](O)[C@H](O)[C@H]1O [Quercitrin],0.738
13,Cc1c(F)cccc1NC(=O)Nc1ccc(Cl)c(S(=O)(=O)[C@H]2CCCNC2)c1O,0.926
14,CC(O)c1cc(C(=O)N[C@@H](C)Cn2ccc(-c3ccc(C#N)c(Cl)c3)n2)n[nH]1 (stereo not given in full) [Darolutamide (ODM-201)],0.543
15,COc1ccc(-c2nc(N3CCOCC3)c3sc(CN(C)c4ncc(C(=O)NO)cn4)cc3n2)cn1,4.2
16,COc1cc2nc(N3CCN(C(=O)C4COc5ccccc5O4)CC3)nc(N)c2cc1OC (stereo not given) [Doxazosin],0.609
17,CS(=O)(=O)c1ccc([C@@H](O)[C@@H](CO)NC(=O)C(Cl)Cl)cc1 [Thiamphenicol],0.983
18,CNC[C@@H](O)c1ccc(O)c(O)c1 [L-Adrenaline],0.928
19,Cc1cc(OCCCS(C)(=O)=O)cc(C)c1-c1cccc(COc2ccc3c(c2)OC[C@H]3CC(=O)O)c1,1
20,Nc1nnc(-c2cccc(Cl)c2Cl)c(N)n1 [Lamotrigine],0.712

row,SMILES,Euclidean distance
1,O=C1Nc2ccc(CN3C(=O)CSC3=O)cc2/C1=C/c1cc(CN2CCOCC2)c[nH]1,0.385
2,CN(C/C=C/C#CC(C)(C)C)Cc1cccc2ccccc12 [Terbinafine],1.36
3,CC(C)=CCC/C(C)=C/CC/C(C)=C/CCC(=O)OC/C=C(\C)CCC=C(C)C [Gefarnate],0.64
4,CNC(=O)[C@H](Cc1c[nH]c2ccccc12)NC(=O)[C@@H](CC(=O)NO)CC(C)C [Ilomastat (GM6001. Galardin)],0.633
5,CCOC(=O)Nc1ccc(NCc2ccc(F)cc2)nc1N [Flupirtine maleate],0.854
6,C=CCNC(N)=S [Allylthiourea],0.823
7,OCc1cc(C(O)CNCCCCCCOCCCCc2ccccc2)ccc1O (stereo not given) [Salmeterol],2.13
8,CC[C@@H]1/C=C(\C)C[C@H](C)C[C@H](OC)[C@H]2O[C@@](O)(C(=O)C(=O)N3CCCC[C@H]3C(=O)O[C@H](/C(C)=C/[C@@H]3CC[C@@H](O)[C@H](OC)C3)[C@H](C)[C@@H](O)CC1=O)[C@H](C)C[C@@H]2OC [Ascomycin (FK520)],0.58
9,O=C(O)c1cccnc1 [Nicotinic Acid],1.92
10,CCc1nc2c(C)cc(N3CCN(CC(=O)N4CC(O)C4)CC3)cn2c1N(C)c1nc(-c2ccc(F)cc2)c(C#N)s1 [Ziritaxestat (GLPG1690)],1.42
11,Cn1cnc(N)c2ncnc1-2 [3-Methyladenine],1.37
12,CCCN(CCc1cccs1)[C@H]1CCc2c(O)cccc2C1 [Rotigotine],0.437
13,CC(C)C[C@H](NC(=O)CNC(=O)c1cc(Cl)ccc1Cl)B1OC(=O)C(CC(=O)O)(CC(=O)O)O1,4.23
14,CCOC(=O)C1=C(COCCN)NC(C)=C(C(=O)OC)C1c1ccccc1Cl (stereo not given) [Amlodipine Besylate],1.64
15,CC(=O)N1C[C@H](O)C[C@H]1C(=O)O [Oxaceprol],0.812
16,Nc1nc(O)c2ncn(CCC(CO)CO)c2n1 [Penciclovir],0.404
17,C[C@]12C[C@H](O)[C@H]3[C@@H](CCC4=CC(=O)CC[C@@]43C)[C@@H]1CC[C@@H]2C(=O)CO [Corticosterone],0.619
18,Cc1ccc(S(=O)(=O)OCC(=O)Nc2ccc(C(=O)O)c(O)c2)cc1,0.793
19,COc1ccccc1[C@H](Cn1c(=O)n(C(C)(C)C(=O)O)c(=O)c2c(C)c(-c3ncco3)sc21)OC1CCOCC1 [Firsocostat (GS-0976)],1.31
20,CN1CCN2c3ccccc3Cc3ccccc3C2C1 (stereo not given) [Mianserin HCl],1.34

# Reference: the supplement of paper PMC10127200
